From PubChem
ALDH1A1 inh = blocks purified human ALDH1A1 activity; Purified ALDH1A1, NADH fluorescence, propionaldehyde substrate; Potency, µM (doses to about 75.3 µM), without a hit: top-dose activity, negative = inhibition, actives largely listed as inhibitors; 7.3% of 220,000 active; AID 1030;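 further: potency means the concentration at half of the fitted maximal effect; plate controls were no enzyme wells and a reference inhibitor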
JMJD2E inh = inhibitors of human JMJD2E histone demethylase; JMJD2E catalytic domain, FDH-coupled NADH fluorescence (FDH is formaldehyde dehydrogenase); Potency, µM (series often up to 57.1 µM), for inactives: at the top dose activity change, negative = inhibition, actives largely listed as inhibitors; 1.6% of 230,000 active; AID 2147;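 further: potency means the concentration at half of the fitted maximal effect; 0% = wells with enzyme and -100% = buffer wells without enzyme; nearly all actives have a fitted effect of over 50% in size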
Target sequence (B2RXH2 1-337 limits assumed): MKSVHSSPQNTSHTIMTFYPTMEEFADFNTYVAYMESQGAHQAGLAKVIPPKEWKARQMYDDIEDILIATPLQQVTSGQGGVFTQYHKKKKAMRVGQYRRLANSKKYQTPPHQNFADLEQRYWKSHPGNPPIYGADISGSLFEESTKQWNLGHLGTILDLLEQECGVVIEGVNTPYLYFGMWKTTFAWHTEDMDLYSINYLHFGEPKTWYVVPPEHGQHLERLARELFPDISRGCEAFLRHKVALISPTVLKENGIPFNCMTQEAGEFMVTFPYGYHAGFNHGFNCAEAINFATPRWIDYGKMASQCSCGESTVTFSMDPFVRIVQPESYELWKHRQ
Sfp PPTase inh = Sfp phosphopantetheinyl transferase inhibition; AID 1490; Biochemical Sfp PPTase activity, qHTS; Q9F4F7; Potency, µM, without a hit: largest response in the series, negative = inhibition, most hits filed as inhibitors; 3.5% of 310,000 active; active means well fitted curve in the direction sought with a large enough effect; inconclusive means small, poorly fitted or top-dose-only effect, or another doubt; inactive means no such curve, though single readings can be large; an effect the other way counts as inactive or inconclusive;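 further: the enzyme is Sfp with the accession as filed and its product quenches rhodamine fluorescence; potency means the concentration at half of the fitted maximal effect; 0% = enzyme reaction without inhibitor and -100% = no enzyme wells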
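Reaction rates are the 30-min fluorescence difference (ex 525, em 598 nm) in wells containing 15 nM Sfp, 5 uM rhodamine-CoA and 12.5 uM BHQ-2-YbbR at pH 7.6 with 10 mM MgCl2.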
GoLoco inh red = blocks human Gai1 binding to RGS12 GoLoco peptide, red readout | P63096 | Gai1:RGS12 GoLoco peptide FP, rhodamine, 10 min | Potency, µM (top dose mostly 61.6 µM), inactives show at the highest dose activity, negative = inhibition, most hits filed as inhibitors | 0.44% of 230,000 active | AID 880; active means well fitted inhibition curve with a large enough effect, not every such curve was filed as active; inactive means no such curve, though single readings can be large or run the other way; further: potency means the concentration at half of the fitted maximal effect; nearly all actives have a fitted effect of over 30% in size
NPSR antagonist = blocks cAMP signaling of the human neuropeptide S receptor | CHO-NPSR cells, cAMP TR-FRET, antagonist mode | Q6W5P4 | 1% of 220,000 active | Potency, µM (highest dose often 38.3 µM), for the others: at the highest dose activity change, negative = inhibition, most hits filed as inhibitors | AID 1461; active means well fitted curve in the direction sought with a large enough effect; inconclusive means small, poorly fitted or top-dose-only effect, or another doubt; inactive means no such curve, though single readings can be large; an effect the other way counts as inactive or inconclusive; further: potency means the concentration at half of the fitted maximal effect; nearly all actives have a fitted effect of over 50% in size
FBPA coupling cs = coupling enzyme interference in Giardia aldolase counter-screen. AID 2472. activity change, negative = inhibition, % at 58.2 µM, hits read low. 0.67% of 290,000 active. coupling enzyme system counterscreen, AmpLite Red fluorescence; in the data active means activity change below about -30%
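Coupling enzymes only (glyceraldehyde-3-phosphate) + compound, at 57.5 uM final, 10 min RT; add substrate/coupling/AmpLite Red mix, 20 min RT; fluorescence ex 525/em 598 nm. Actives flag coupling-system interference.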
An asterisk follows results filed as active; [ ] = another dose, or the depositor's remark. Only some compounds are listed: those with a hit (about 8.5% of all), similar ones and a draw of the others. Unless noted, the call rests on the fitted dose curve; in most records, active means well fitted inhibition curve with a large enough effect (not every such curve was filed as active); inconclusive means small, poorly fitted or top-dose-only effect, or another doubt; inactive means no such curve, though single readings can be large or run the other way. Unless noted, on the % scale 0 is the no-effect control and ±100 the full control effect.

How did CC1CCc2c(sc(NC(=O)C3c4ccccc4Oc4ccccc43)c2C(N)=O)C1 (configuration not stated) do in these assays?
ALDH1A1 inh: inconclusive; JMJD2E inh: inconclusive; Sfp PPTase inh: -12.0%; GoLoco inh red: 5.9%; NPSR antagonist: -8.6%[46.1 µM]; FBPA coupling cs: 0.7

Results for O=C(O)c1ccc(N2Cc3ccccc3C2)cc1O ?
ALDH1A1 inh: 28.2µM*; JMJD2E inh: inconclusive; Sfp PPTase inh: -15.4%; GoLoco inh red: 13.4%; NPSR antagonist: -20.0%[46.1 µM]; FBPA coupling cs: 3.0

How did CN1C(=O)c2cccc3c(S(=O)(=O)NCc4ccco4)ccc1c23 do in these assays?
ALDH1A1 inh: 14.1µM*; JMJD2E inh: inconclusive; Sfp PPTase inh: -19.3%; GoLoco inh red: 5.4%; NPSR antagonist: 1.0%[46.1 µM]; FBPA coupling cs: -20.6

What do the screens show for `CCc1c(C)nc2cc(-c3ccc(OC)c(OC)c3)nn2c1NCC1CC1`?
ALDH1A1 inh: inconclusive; JMJD2E inh: 1.5%; Sfp PPTase inh: 22.4µM*; GoLoco inh red: 29.8%; NPSR antagonist: 12.6µM*; FBPA coupling cs: -14.3

What do the screens show for `Clc1ccc(C2=NN(c3ccccc3)C(c3ccco3)C2)cc1` (configuration not stated)?
JMJD2E inh: inconclusive; Sfp PPTase inh: 28.2µM*; GoLoco inh red: -4.1%; NPSR antagonist: inconclusive; FBPA coupling cs: -1.5

How did O=c1c2ccccc2sn1-c1nccs1 do in these assays?
ALDH1A1 inh: 12.6µM*; JMJD2E inh: 7.94µM*; Sfp PPTase inh: 2.24µM*; GoLoco inh red: 15.8µM*; NPSR antagonist: 0.7%; FBPA coupling cs: 0.5

How did CCN(CC)C(=O)CSc1nc2ccccc2c(=O)n1-c1cccc(OC)c1 do in these assays?
ALDH1A1 inh: inconclusive; JMJD2E inh: 1.9%; Sfp PPTase inh: 10.6%; GoLoco inh red: -9.9%; NPSR antagonist: -14.0%[46.1 µM]; FBPA coupling cs: 5.8

What do the screens show for `S=C(c1ccccc1)N1CCN(C(=S)c2ccccc2)CC1`?
ALDH1A1 inh: 0.9%; JMJD2E inh: 4.5%; Sfp PPTase inh: 1.3%; GoLoco inh red: 5.7%; NPSR antagonist: -4.9%; FBPA coupling cs: 3.8

How did Cc1ccc(-n2ncc3c(=O)n(CC(N)=O)cnc32)cc1C do in these assays?
Sfp PPTase inh: -1.4%; FBPA coupling cs: 1.3

What do the screens show for `Cc1cccc2cc(CN(CC3CCCO3)C(=S)NCc3ccco3)c(=O)[nH]c12` (configuration not stated)?
ALDH1A1 inh: inconclusive; JMJD2E inh: -0.6%; Sfp PPTase inh: 50.1µM*; GoLoco inh red: 0.0%; NPSR antagonist: 4.0%; FBPA coupling cs: -1.7

Results for Cc1[nH]c(=O)c(C#N)c(C)c1CCC(=O)NCc1cccc(C(F)(F)F)c1 ?
Sfp PPTase inh: -6.7%; FBPA coupling cs: -0.2

How did Cc1sc(NC(=S)NC(=O)c2ccco2)c(C#N)c1C do in these assays?
ALDH1A1 inh: inconclusive; JMJD2E inh: -0.2%; Sfp PPTase inh: 39.8µM*; GoLoco inh red: 2.7%; NPSR antagonist: -26.2%; FBPA coupling cs: 3.9

What do the screens show for `COc1cc(C(=O)OC(C)CN2C(C)CCCC2C)cc(OC)c1OC` (configuration not stated)?
Sfp PPTase inh: 9.5%; FBPA coupling cs: -0.9

How did O=C(Nc1ccc(NS(=O)(=O)c2ccc([N+](=O)[O-])cc2)cc1)c1ccco1 do in these assays?
Sfp PPTase inh: -4.8%; FBPA coupling cs: -0.2

What do the screens show for `COc1cccc(C=O)c1OCCCOc1cccc2cccnc12`?
Sfp PPTase inh: -5.5%; FBPA coupling cs: -12.4
